Test results reported in PubChem BioAssay (EPA / NIEHS).
Results filed as inconclusive are left out. Some compounds were tested as several samples or in several runs, with calls that do not always agree. Activity calls are given as the source filed them. The calls were made as follows, unless noted: active = hit-call score of the fitted dose curve at least 0.9, where 1 is the maximum; inactive = score below 0.9.

Key:
[1] = read-out: Monocyte Chemoattractant Protein-1 (MCP1), CCL2 (gene 6347); assay: BSK_LPS_MCP1: BioMAP Diversity Plus: LPS Assay for Monocyte Chemoattractant Protein-1 (MCP1) Biomarker Activity (AID 2283081); settings: primary human HUVEC with PBMC; actives raise or lower the signal;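 as to AC50: secreted MCP-1 protein quantified by ELISA in culture supernatant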
In short: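 ELISA read-out of MCP-1 after 24 h chemical dosing of a human umbilical vein endothelial cell/peripheral blood mononuclear cell co-culture stimulated with LPS. Gain or loss of signal fitted relative to DMSO controls.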

[2] = BSK_LPS_PGE2: BioMAP Diversity Plus: LPS Assay for Prostaglandin E2 (PGE2) Biomarker Activity (AID 2283082); settings: primary human HUVEC with PBMC; actives raise or lower the signal;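 as to AC50: secreted prostaglandin E2 measured by ELISA in LPS-stimulated co-culture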
In short: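 PGE2 release measured by ELISA in an LPS-activated co-culture of human umbilical vein endothelial cells and peripheral blood mononuclear cells, read at 24 h post-dosing. DMSO served as baseline for bidirectional curve fitting.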

[3] = read-out: Tissue Factor, F3 (gene 2152); assay: BSK_LPS_TissueFactor: BioMAP Diversity Plus: LPS Assay for Tissue Factor Biomarker Activity (AID 2283084); settings: primary human HUVEC with PBMC; actives raise or lower the signal
In short: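 HUVEC/PBMC co-culture, LPS-activated; CD142 ELISA read 24 h post-dose; bidirectional curve fit vs DMSO negative control.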

[4] = read-out: Tumor necrosis factor (Homo sapiens) (UniProt P01375); assay: BSK_LPS_TNFa: BioMAP Diversity Plus: LPS Assay for Tumour Necrosis Factor alpha (TNFa) Biomarker Activity (AID 2283085); settings: primary human HUVEC with PBMC; actives raise or lower the signal;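 as to AC50: TNFa protein level quantified by ELISA in the co-culture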
In short: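 TNFa was quantified by ELISA in LPS-activated co-cultures of human endothelial cells and PBMC, 24 h post-dosing. Both increases and decreases versus DMSO were fitted.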

[5] = read-out: Vascular cell adhesion molecule 1 (VCAM1), VCAM1 (gene 7412); assay: BSK_LPS_VCAM1: BioMAP Diversity Plus: LPS Assay for Vascular cell adhesion molecule 1 (VCAM1) Biomarker Activity (AID 2283086); settings: primary human HUVEC with PBMC; actives raise or lower the signal
In short: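 VCAM-1 quantified by ELISA in an LPS-activated co-culture of human endothelial cells and peripheral blood mononuclear cells, read 24 h post-treatment. Fitted in both directions versus DMSO; parallel SRB staining flags overt cytotoxicity.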

CD38, CD38 (gene 952) = assay: BSK_SAg_CD38: BioMAP Diversity Plus: SAg Assay for CD38 Biomarker Activity (AID 2283087); settings: primary human HUVEC with PBMC; actives raise or lower the signal
In short: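 CD38 quantified by ELISA (fluorescence) in a superantigen-activated endothelial cell–PBMC co-culture at 24 h post-dose. Activity fitted in both directions relative to DMSO; parallel SRB and Alamar Blue cytotoxicity read-outs.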

CD40, CD40 (gene 958) = assay: BSK_SAg_CD40: BioMAP Diversity Plus: SAg Assay for CD40 Biomarker Activity (AID 2283088); settings: primary human HUVEC with PBMC; actives raise or lower the signal
In short: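 HUVEC/PBMC co-culture, 24 h post-dose; CD40 by ELISA, fluorescence intensity; bidirectional fit vs DMSO negative control.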

CD69, CD69 (gene 969) = assay: BSK_SAg_CD69: BioMAP Diversity Plus: SAg Assay for CD69 Biomarker Activity (AID 2283089); settings: primary human HUVEC with PBMC; actives raise or lower the signal;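 as to AC50: cell surface CD69 protein quantified by ELISA with fluorescence detection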
In short: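 Values derive from bidirectional fitting relative to DMSO vehicle. Cells: umbilical vein endothelium plus peripheral blood mononuclear cells, treated 24 h before fluorescent ELISA for CD69.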

[6] = read-out: Monocyte Chemoattractant Protein-1 (MCP1), CCL2 (gene 6347); assay: BSK_SAg_MCP1: BioMAP Diversity Plus: SAg Assay for Monocyte Chemoattractant Protein-1 (MCP1) Biomarker Activity (AID 2283090); settings: primary human HUVEC with PBMC; actives raise or lower the signal
In short: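 Values derive from bidirectional fitting of ELISA-measured MCP1 against DMSO controls. Readings were taken 24 h after dosing human vascular endothelial cells co-cultured with peripheral blood mononuclear cells under superantigen stimulation.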

[7] = read-out: E-selectin (Homo sapiens) (UniProt P16581); assay: BSK_SAg_Eselectin: BioMAP Diversity Plus: SAg Assay for Eselectin Biomarker Activity (AID 2283091); settings: primary human HUVEC with PBMC; actives raise or lower the signal
In short: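 E-selectin ELISA readout at 24 h post-dosing in human umbilical vein endothelial cell/PBMC co-culture; gain or loss of signal fitted relative to DMSO baseline.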

[8] = read-out: Monokine induced gamma interferon (MIG), CXCL9 (gene 4283); assay: BSK_SAg_MIG: BioMAP Diversity Plus: SAg Assay for Monokine induced gamma interferon (MIG) Biomarker Activity (AID 2283092); settings: primary human HUVEC with PBMC; actives raise or lower the signal
In short: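 Values reflect bidirectional fitting of ELISA-measured MIG against DMSO vehicle, taken 24 h after dosing of a co-culture of human umbilical vein endothelial cells and peripheral blood mononuclear cells.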

[9] = BSK_SAg_PBMCCytotoxicity: PBMC Cytotoxicity Assessment in the BioMAP Diversity Plus: SAg Assay (AID 2283093); settings: primary human HUVEC with PBMC;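 also: PBMC viability measured as Alamar Blue reduction fluorescence at 546/580 nm; fitted both ways against DMSO so a hit may be loss or gain of signal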
In short: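 Alamar Blue reduction (6 h, 546/580 nm) reports PBMC cytotoxicity after 90 h superantigen activation (SEB, TSST-1; 20 ng/mL final each) with 1 h compound pre-treatment. Gain or loss of signal fitted versus DMSO.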

[10] = read-out: Interleukin-8 (IL8), CXCL8 (gene 3576); assay: BSK_SAg_IL8: BioMAP Diversity Plus: SAg Assay for Interleukin-8 (IL8) Biomarker Activity (AID 2283094); settings: primary human HUVEC with PBMC; actives raise or lower the signal
In short: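 ELISA readout of IL-8 from a superantigen-activated endothelial/PBMC primary human co-culture, taken 24 h post-dosing and fitted in both directions against DMSO; parallel SRB total-protein staining flags overt cytotoxicity.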

[11] = BSK_SAg_Proliferation: Cell Proliferation Assessment in the BioMAP Diversity Plus: SAg Assay (AID 2283095); settings: primary human HUVEC with PBMC;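 also: relative cell number as total protein by SRB absorbance in sub-confluent culture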
In short: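 Relative cell number in the endothelial cell/PBMC co-culture was quantified at 96 h by SRB staining (0.1% SRB, 10% TCA fixation, read at 560 nm). Curves were fitted in both directions relative to DMSO baseline.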

[12] = BSK_SAg_SRB: Viability Assessment in the BioMAP Diversity Plus: SAg Assay (AID 2283096); settings: primary human HUVEC with PBMC;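 also: cells read one day after compound addition; hits may be either gain or loss of signal compared with DMSO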
In short: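 This overt-cytotoxicity endpoint quantifies protein in human endothelial/PBMC co-cultures at 24 h using SRB absorbance (560 nm) after trichloroacetic acid fixation. Values reflect signal change from the DMSO negative control, fitted bidirectionally.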

[13] = read-out: Macrophage colony-stimulating factor (MCSF), CSF1 (gene 1435); assay: BSK_LPS_MCSF: BioMAP Diversity Plus: LPS Assay for Macrophage colony-stimulating factor (MCSF) Biomarker Activity (AID 2283083); settings: primary human HUVEC with PBMC; actives raise or lower the signal
In short: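 HUVEC + PBMC co-culture (human primary), 24 h post-dose; M-CSF by ELISA; gain/loss of signal fitted bidirectionally vs DMSO baseline.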

[14] = biological target: human CYP19A1, CYP19A1 (gene 1588) (UniProt P11511); assay: NVS_ADME_hCYP19A1: NovaScreen (NVS) CYP450-related Enzyme Activity (ADME) Assay for human CYP19A1 (AID 2283098; active = hit-call score of the fitted dose curve at least 0.9, where 1 is the maximum;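 also: potency for inhibitors seen as loss of fluorescent enzyme signal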)
human CYP19A1, CYP19A1 (gene 1588), sequence (P11511 whole entry, looked up): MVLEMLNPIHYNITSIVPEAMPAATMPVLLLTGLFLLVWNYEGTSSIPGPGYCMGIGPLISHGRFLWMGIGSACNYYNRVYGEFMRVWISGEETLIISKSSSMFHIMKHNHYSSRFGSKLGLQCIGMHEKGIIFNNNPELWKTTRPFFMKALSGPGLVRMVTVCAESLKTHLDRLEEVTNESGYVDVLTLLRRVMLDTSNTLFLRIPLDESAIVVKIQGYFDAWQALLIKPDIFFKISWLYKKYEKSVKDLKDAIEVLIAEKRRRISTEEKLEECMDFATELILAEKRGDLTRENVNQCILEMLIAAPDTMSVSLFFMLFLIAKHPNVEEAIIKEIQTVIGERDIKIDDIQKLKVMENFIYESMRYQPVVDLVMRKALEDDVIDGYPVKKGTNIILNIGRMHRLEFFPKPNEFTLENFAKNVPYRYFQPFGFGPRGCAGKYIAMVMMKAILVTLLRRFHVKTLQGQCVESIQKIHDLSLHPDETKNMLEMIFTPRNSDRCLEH
In short: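 Compounds were first screened at 10 uM in duplicate against purified enzyme, with a fluorogenic substrate and fluorescence intensity detection after 0.5 h. Inhibition appears as reduced signal against acetonitrile control.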

Measured: AC50

Tumor necrosis factor (Homo sapiens), sequence (P01375 whole entry, looked up): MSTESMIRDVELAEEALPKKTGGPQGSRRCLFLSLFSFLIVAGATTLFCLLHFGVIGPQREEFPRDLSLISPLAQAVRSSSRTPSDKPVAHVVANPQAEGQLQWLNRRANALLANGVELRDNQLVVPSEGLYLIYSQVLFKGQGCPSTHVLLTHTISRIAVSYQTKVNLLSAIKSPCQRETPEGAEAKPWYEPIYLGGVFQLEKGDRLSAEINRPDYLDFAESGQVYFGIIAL
E-selectin (Homo sapiens), sequence (P16581 whole entry, looked up): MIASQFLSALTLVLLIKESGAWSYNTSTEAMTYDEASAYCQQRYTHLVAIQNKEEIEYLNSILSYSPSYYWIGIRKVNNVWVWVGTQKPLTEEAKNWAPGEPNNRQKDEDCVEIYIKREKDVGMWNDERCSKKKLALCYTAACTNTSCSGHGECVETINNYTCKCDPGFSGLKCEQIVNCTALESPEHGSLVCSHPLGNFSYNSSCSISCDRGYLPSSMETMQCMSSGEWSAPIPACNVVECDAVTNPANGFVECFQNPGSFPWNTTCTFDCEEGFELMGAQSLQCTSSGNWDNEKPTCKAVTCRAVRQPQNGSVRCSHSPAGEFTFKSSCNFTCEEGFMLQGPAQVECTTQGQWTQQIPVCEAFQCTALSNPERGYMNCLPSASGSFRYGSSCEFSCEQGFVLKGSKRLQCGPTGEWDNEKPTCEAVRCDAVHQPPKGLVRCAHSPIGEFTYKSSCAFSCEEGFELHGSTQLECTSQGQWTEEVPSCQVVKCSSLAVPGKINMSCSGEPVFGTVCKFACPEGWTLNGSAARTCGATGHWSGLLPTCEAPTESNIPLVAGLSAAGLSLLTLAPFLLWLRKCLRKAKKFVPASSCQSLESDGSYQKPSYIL

CC(=O)OCCC(C)CC(C)(C)C (stereo unspecified)
active: [11] 1.85 µM
inactive: [1] | [2] | [3] | [4] | [5] | CD38, CD38 (gene 952) | CD40, CD40 (gene 958) | CD69, CD69 (gene 969) | [6] | [7] | [8] | [9] | [10] | [11] | [12]

CNC[C@H](O)c1cccc(O)c1
active: [2] 0.167 µM
not listed: [13] | [14]
inactive: all other assays above

BrC1CCC(Br)C(Br)CCC(Br)C(Br)CCC1Br (stereo unspecified)
active: [2] 3.87 µM | [13] 4.67 µM | [5] 4.54 µM | CD40, CD40 (gene 958) 4.59 µM | [11] 4.63 µM | [12] 4.67 µM
not listed: CD38, CD38 (gene 952) | [9] | [14]
inactive: all other assays above

Cc1ccc(C(C)C)cc1O
active: [14] 3.83 µM

N#Cc1ccc(CC(=NNC(=O)Nc2ccc(OC(F)(F)F)cc2)c2cccc(C(F)(F)F)c2)cc1
active: [2] 2.68 µM
not listed: CD38, CD38 (gene 952) | [9] | [13] | [14]
inactive: all other assays above

CCCCC(CC)COCCC#N (stereo unspecified)
active: [1] 0.016 µM | [10] 0.0801 µM
not listed: CD38, CD38 (gene 952) | [9] | [13] | [14]
inactive: all other assays above

Nc1cc([N+](=O)[O-])ccc1Cl
not listed: CD38, CD38 (gene 952) | [9] | [13] | [14]
inactive: all other assays above

c1ccc2sc(SN(C3CCCCC3)C3CCCCC3)nc2c1
inactive: [1] | [3] | [5] | [6] | [7] | [8]
active: [2] 13.1 µM | [4] 5.77 µM | CD40, CD40 (gene 958) 7.96 µM | CD69, CD69 (gene 969) 5.79 µM | [10] 3.23 µM | [11] 11.4 µM | [12] 11.4 µM

O=[N+]([O-])c1cc(C(F)(F)F)ccc1Cl
not listed: CD38, CD38 (gene 952) | [9] | [13] | [14]
inactive: all other assays above

CC(C)(COC(=O)c1ccccc1)COC(=O)c1ccccc1
active: [5] 26.2 µM | CD40, CD40 (gene 958) 32.3 µM | CD69, CD69 (gene 969) 31.7 µM | [7] 28.8 µM | [11] 20 µM
not listed: CD38, CD38 (gene 952) | [9] | [13] | [14]
inactive: all other assays above

COc1cc(C=O)ccc1OC(=O)C(C)C
not listed: CD38, CD38 (gene 952) | [9] | [13] | [14]
inactive: all other assays above

O=C(O)c1cn(C2CC2)c2cc(N3CCNCC3)c(F)cc2c1=O
not listed: CD38, CD38 (gene 952) | [9] | [13] | [14]
inactive: all other assays above

c1ccc2c(c1)c1cccc3ccc4cccc2c4c31
active: [3] 0.369 µM
not listed: CD38, CD38 (gene 952) | [9] | [13] | [14]
inactive: all other assays above

CC(C)Oc1ccccc1O
not listed: CD38, CD38 (gene 952) | [9] | [13] | [14]
inactive: all other assays above
